Out of some 5,500 compounds screened, about 2,000 (36%) were called active. Roughly 18% stayed inconclusive and do not appear here. Rule as the data show it: active = normalized growth mostly below about 0.91 (no sharp cut-off); inconclusive = no clear call, values can overlap the other calls; inactive = mostly above about 0.92. The list shows a part of the results.
Test: chemical genetic growth profiling, strain panel (AID 1159580);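 also: tested at 20 µM; growth read once vehicle control cultures reached saturation at 30 °C; 1 = growth at the plate median or of vehicle wells; lower values mean less growth of the strain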
Conditions: S. cerevisiae deletion strains, growth OD
[1] = locus YAR019C, strain CDC15, stronger effect = lower value
[2] = locus YBL105C, strain PKC1, stronger effect = lower value
[3] = locus YBR135W, strain CKS1, stronger effect = lower value
[4] = locus YBR136W, strain MEC1, stronger effect = lower value
[5] = locus YBR160W, strain CDC28, stronger effect = lower value
[6] = locus YDL017W, strain CDC7, stronger effect = lower value
[7] = locus YDL028C, strain MPS1, stronger effect = lower value
[8] = locus YDL101C, strain DUN1, stronger effect = lower value
[9] = locus YDL108W, strain KIN28, stronger effect = lower value
[10] = locus YDL132W, strain cdc53, stronger effect = lower value
[11] = locus YDL214C, strain PRR2, stronger effect = lower value
[12] = locus YDR052C, strain DBF4, stronger effect = lower value
[13] = locus YDR054C, strain cdc34, stronger effect = lower value
[14] = locus YDR226W, strain ADK1, stronger effect = lower value
[15] = locus YDR477W, strain SNF1, stronger effect = lower value
[16] = locus YER123W, strain YCK3, stronger effect = lower value
[17] = locus YER133W, strain GLC7, stronger effect = lower value
[18] = locus YFL009W, strain cdc4, stronger effect = lower value
[19] = locus YFL029C, strain CAK1, stronger effect = lower value
[20] = locus YFR003C, strain YPI1, stronger effect = lower value
[21] = locus YFR019W, strain FAB1, stronger effect = lower value
[22] = locus YFR028C, strain CDC14, stronger effect = lower value
[23] = locus YGR040W, strain KSS1, stronger effect = lower value
[24] = locus YGR052W, strain FMP48, stronger effect = lower value
[25] = locus YGR092W, strain DBF2, stronger effect = lower value
[26] = locus YHR030C, strain SLT2, stronger effect = lower value
[27] = locus YHR079C, strain IRE1, stronger effect = lower value
[28] = locus YHR082C, strain KSP1, stronger effect = lower value
[29] = locus YHR205W, strain SCH9, stronger effect = lower value
[30] = locus YIL147C, strain SLN1, stronger effect = lower value
[31] = locus YJL095W, strain BCK1, stronger effect = lower value
[32] = locus YJL128C, strain PBS2, stronger effect = lower value
[33] = locus YJL157C, strain FAR1, stronger effect = lower value
[34] = locus YJR016C, strain ILV3, stronger effect = lower value
[35] = locus YJR066W, strain TOR1 (second series), stronger effect = lower value
[36] = locus YJR066W, strain TOR1, stronger effect = lower value
[37] = locus YKL048C, strain ELM1, stronger effect = lower value
[38] = locus YKL067W, strain YNK1, stronger effect = lower value
[39] = locus YKL101W, strain HSL1, stronger effect = lower value
[40] = locus YKL193C, strain SDS22, stronger effect = lower value
[41] = locus YKL203C, strain TOR2, stronger effect = lower value
[42] = locus YLR113W, strain HOG1, stronger effect = lower value
[43] = locus YLR133W, strain CKI1, stronger effect = lower value
[44] = locus YLR403W, strain SFP1, stronger effect = lower value
[45] = locus YML070W, strain DAK1, stronger effect = lower value
[46] = locus YMR001C, strain CDC5, stronger effect = lower value
[47] = locus YMR205C, strain PFK2 (second series), stronger effect = lower value
[48] = locus YMR277W, strain FCP1, stronger effect = lower value
[49] = locus YNL006W, strain LST8, stronger effect = lower value
[50] = locus YNL020C, strain ARK1, stronger effect = lower value
[51] = locus YNL161W, strain CBK1, stronger effect = lower value
[52] = locus YNL183C, strain NPR1, stronger effect = lower value
[53] = locus YNL207W, strain RIO2, stronger effect = lower value
[54] = locus YNL222W, strain SSU72, stronger effect = lower value
[55] = locus YNL307C, strain MCK1 (second series), stronger effect = lower value
[56] = locus YOL078W, strain AVO1, stronger effect = lower value
[57] = locus YOL136C, strain PFK27, stronger effect = lower value
[58] = locus YOR061W, strain CKA2, stronger effect = lower value
[59] = locus YOR119C, strain RIO1, stronger effect = lower value
[60] = locus YOR231W, strain MKK1, stronger effect = lower value
[61] = locus YOR329C, strain SCD5, stronger effect = lower value
[62] = locus YPL031C, strain PHO85, stronger effect = lower value
[63] = locus YPL153C, strain RAD53, stronger effect = lower value
[64] = locus YPL204W, strain HRR25, stronger effect = lower value
[65] = locus YPL209C, strain IPL1, stronger effect = lower value
[66] = locus YPL256C, strain CLN2, stronger effect = lower value
[67] = locus YPR025C, strain CCL1, stronger effect = lower value
[68] = locus YPR106W, strain ISR1, stronger effect = lower value
[69] = locus YPR111W, strain DBF20, stronger effect = lower value
[70] = strain NNK1, stronger effect = lower value
[71] = strain TSCII, stronger effect = lower value

Measured: normalized growth

Cc1cc(C(=O)O/N=C(/N)c2ccc(C(C)(C)C)cc2)no1
active: [26] 0.77 | [42] 0.789
inactive: [1] 0.972 | [2] 0.979 | [3] 0.975 | [4] 0.985 | [5] 0.979 | [6] 0.993 | [7] 0.971 | [8] 0.993 | [9] 0.976 | [10] 0.975 | [11] 0.909 | [12] 0.986 | [13] 0.963 | [14] 0.983 | [15] 0.911 | [16] 0.901 | [17] 0.882 | [18] 0.952 | [19] 0.969 | [20] 0.986 | [21] 0.922 | [22] 0.98 | [23] 0.956 | [24] 0.958 | [25] 0.906 | [27] 0.789 | [28] 0.939 | [29] 0.822 | [30] 0.982 | [31] 0.772 | [32] 0.938 | [33] 0.923 | [34] 0.98 | [35] 0.738 | [36] 0.722 | [37] 1.05 | [38] 0.921 | [39] 1.01 | [40] 0.978 | [41] 0.88 | [43] 0.943 | [44] 0.852 | [45] 0.915 | [46] 0.974 | [47] 0.916 | [48] 0.961 | [49] 0.972 | [50] 0.942 | [51] 0.983 | [52] 0.782 | [53] 0.979 | [54] 0.969 | [55] 0.939 | [56] 0.979 | [57] 0.959 | [58] 0.93 | [59] 0.911 | [60] 0.803 | [61] 0.987 | [62] 0.901 | [63] 0.893 | [64] 0.914 | [65] 0.974 | [66] 0.884 | [67] 0.973 | [68] 0.98 | [69] 0.964 | [70] 0.999 | [71] 0.966

N/C(=N\OC(=O)c1ccno1)c1ccc(C(F)(F)F)cc1
inactive: locus YAL013W, strain DEP1, stronger effect = lower value 0.951 | locus YBR229C, strain ROT2, stronger effect = lower value 0.992 | locus YCL061C, strain MRC1, stronger effect = lower value 0.974 | [8] 1.02 | locus YDR150W, strain NUM1, stronger effect = lower value 0.978 | locus YEL061C, strain CIN8, stronger effect = lower value 1 | locus YGR078C, strain PAC10, stronger effect = lower value 0.971 | locus YGR229C, strain SMI1, stronger effect = lower value 1.02 | [26] 0.888 | locus YHR087W, strain rtc3, stronger effect = lower value 0.966 | locus YJL187C, strain SWE1, stronger effect = lower value 0.993 | locus YJR043C, strain POL32, stronger effect = lower value 0.988 | locus YJR075W, strain HOC1, stronger effect = lower value 1.01 | locus YKL190W, strain CNB1, stronger effect = lower value 1.01 | locus YLR039C, strain RIC1, stronger effect = lower value 0.91 | locus YLR058C, strain SHM2 (second series), stronger effect = lower value 0.988 | locus YLR085C, strain ARP6, stronger effect = lower value 1.06 | locus YLR262C, strain YPT6, stronger effect = lower value 0.944 | locus YML094W, strain GIM5, stronger effect = lower value 0.95 | locus YMR219W, strain ESC1, stronger effect = lower value 0.996 | locus YMR263W, strain SAP30, stronger effect = lower value 0.98 | locus YMR307W, strain GAS1, stronger effect = lower value 1.17 | locus YNL153C, strain GIM3, stronger effect = lower value 0.973 | locus YNL298W, strain CLA4 (second series), stronger effect = lower value 0.949 | locus YNL322C, strain KRE1, stronger effect = lower value 0.987 | locus YNR030W, strain Alg12, stronger effect = lower value 0.939 | locus YOL006C, strain TOP1, stronger effect = lower value 0.939 | locus YPL055C, strain LGE1, stronger effect = lower value 0.839 | locus YPL241C, strain CIN2, stronger effect = lower value 1.03 | locus YPR135W, strain CTF4, stronger effect = lower value 0.82

Cc1cc(C(=O)O/N=C(/N)c2ccc([N+](=O)[O-])o2)no1
inactive: [1] 0.961 | [2] 0.968 | [3] 0.963 | [4] 0.962 | [5] 0.951 | [6] 0.963 | [7] 0.931 | [8] 0.964 | [9] 0.949 | [10] 0.968 | [11] 0.887 | [12] 0.919 | [13] 0.991 | [14] 0.927 | [15] 0.918 | [16] 0.87 | [17] 0.963 | [18] 0.97 | [19] 0.965 | [20] 0.955 | [21] 0.877 | [22] 0.938 | [23] 0.848 | [24] 0.869 | [27] 0.832 | [28] 0.892 | [29] 0.745 | [30] 0.946 | [31] 0.796 | [32] 0.895 | [33] 0.914 | [34] 0.953 | [35] 0.822 | [36] 0.809 | [37] 0.831 | [38] 0.868 | [39] 0.83 | [40] 0.962 | [41] 0.99 | [43] 0.894 | [44] 0.927 | [45] 0.846 | [46] 0.963 | [47] 0.938 | [48] 0.941 | [49] 0.979 | [50] 0.885 | [51] 0.967 | [52] 0.898 | [53] 0.948 | [54] 0.957 | [55] 0.825 | [56] 0.952 | [57] 0.873 | [58] 0.866 | [59] 0.888 | [61] 0.965 | [62] 0.92 | [63] 0.949 | [64] 0.946 | [65] 0.964 | [67] 0.97 | [68] 0.936 | [69] 0.896 | [70] 0.94 | [71] 0.965
active: [25] 0.178 | [26] 0.218 | [42] 0.757 | [60] 0.567 | [66] 0.741
